Compounds with a hit are over-represented: about 21% of the library has one in this group of screens.
SARS PLP yeast: inhibitors of SARS-CoV papain-like protease in yeast; Potency, µM (titrated, usually from 32.9 µM), most hits filed as activators; 330,000 tested, 0.19% active; S. cerevisiae expressing SARS-CoV PLpro, growth rescue; AID 485353; calls by dose curve; note: nearly all actives have a fitted effect of over 55% in size
Cycloheximide cs: counter-screen for Shiga toxin inhibitors: cycloheximide protein synthesis inhibition; cell reporter, cycloheximide protein synthesis inhibition counterscreen; max response, %; 300,000 tested, 12% active; AID 2314; in the data active = max response mostly above about 13%, no sharp cut-off; inactive = mostly below about 14%; note: read at 38.3 µM for the half of the compounds with a filed dose
Pf growth 48h: P. falciparum growth inhibition at 48 hours (one generation) | P. falciparum luciferase growth in erythrocytes, 48 h | Potency, µM (highest dose often 28.7 µM), hits mostly inhibitors | 310,000 tested, 5.9% active
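First compound was added to culture medium, then infected red cells at 0.1% parasitemia and 2% hematocrit (final). After incubation at 37 C under 5% CO2, luciferase detection reagent was dispensed and light output recorded.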
Pf growth 96h: inhibits malaria parasite growth, 96 h. Potency, µM (doses to about 28.7 µM), usual class: inhibitors. P. falciparum luciferase reporter growth, 96 h. 320,000 tested, 6.9% active
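Parasite growth measured via integrated firefly luciferase reporter in P. falciparum. Infected erythrocytes at 2% hematocrit, 0.05% parasitemia final were treated 96 hours at 37 C under 5% CO2, and luminescence was read.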
NS1 inh: influenza NS1 inhibition; Potency, µM (titrated, usually from 46.1 µM); AID 2326; 270,000 tested, 0.4% active; calls by dose curve; note: actives are rising curves; nearly all actives have a fitted effect of over 50% in size
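Growth recovery, yeast-based: influenza A NS1 expressed in S. cerevisiae causes slow growth, and suppressors are detected by OD600. The parent strain without NS1 is used as positive control.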
Shiga toxin inh: Shiga toxin inhibition | Vero cells, Shiga toxin protein synthesis inhibition reporter | 290,000 tested, 9.2% active | inhibition, % at 38.7 µM; in the data active = inhibition mostly above about 28%, no sharp cut-off; inactive = mostly below about 43%
Hits are given with their value. Unless noted, calls come from the whole dose curve; as a rule, active = well fitted inhibition curve with a large enough effect; inconclusive = small, poorly fitted or top-dose-only effect, or another doubt; inactive = no such curve, though single readings can be large or run the other way.

`O=C(Cc1cccs1)N/N=C/c1ccccn1` gave SARS PLP yeast inactive, Cycloheximide cs 27, Pf growth 48h inactive, Pf growth 96h inactive, NS1 inh inactive and Shiga toxin inh 39.
`CSCC(=O)N1CCC(n2nccc2NC(=O)CCCc2ccccc2)CC1` gave SARS PLP yeast inactive, Cycloheximide cs 20.7, Pf growth 48h inactive, Pf growth 96h inactive, NS1 inh inactive and Shiga toxin inh inactive.
Screening COc1ccc(S(=O)(=O)N2CCN(C(=O)c3cc(C)oc3C)CC2)cc1OC returned SARS PLP yeast inactive, Pf growth 48h inactive and Pf growth 96h inconclusive.
For CCn1cc(C(=O)NC2CCCCCC2)c2cc(OC)c(OC)cc2c1=O the results were SARS PLP yeast inactive, Cycloheximide cs inactive, Pf growth 48h inactive, Pf growth 96h inactive, NS1 inh inactive and Shiga toxin inh inactive.
Screening Cc1ccc(OCC(=O)Nc2ccc(Cl)cc2)c(-n2nc3ccccc3n2)c1 returned SARS PLP yeast inactive, Cycloheximide cs inactive, Pf growth 48h inactive, Pf growth 96h inactive, NS1 inh inactive and Shiga toxin inh inactive.
For O=C(/C=C/c1ccco1)N1CCc2ccccc21 the results were SARS PLP yeast inactive, Cycloheximide cs 29, Pf growth 48h inactive, Pf growth 96h inactive and Shiga toxin inh 59.
Screening O=C(N1CCCCC1)N1CCN(S(=O)(=O)c2ccccc2)CC1 returned SARS PLP yeast inactive, Cycloheximide cs inactive, Pf growth 48h inactive, Pf growth 96h inactive, NS1 inh inactive and Shiga toxin inh inactive.
`Cc1cccc(C2=NC(C(F)(F)F)(C(F)(F)F)c3c(n(-c4ccc(F)cc4)c(=O)[nH]c3=O)N2)c1` gave SARS PLP yeast inactive, Cycloheximide cs inactive, Pf growth 48h 13.1µM, Pf growth 96h 11.7µM, NS1 inh inactive and Shiga toxin inh inactive.
For O=C(NCc1cccs1)c1cc(-c2ccccc2)nc2ccccc12 the results were SARS PLP yeast inactive, Cycloheximide cs inactive, Pf growth 48h inactive, Pf growth 96h inconclusive, NS1 inh inactive and Shiga toxin inh inactive.
Screening CCCN(CCC)S(=O)(=O)c1ccc(C(=O)N2CCN(C)CC2)cc1 returned SARS PLP yeast inactive, Cycloheximide cs inactive, Pf growth 48h inactive, Pf growth 96h inactive, NS1 inh inactive and Shiga toxin inh inactive.
CC(C)(C)NC(=S)N/N=C/c1cccnc1 was read as SARS PLP yeast inactive, Cycloheximide cs inactive, Pf growth 48h inactive, Pf growth 96h inactive, NS1 inh inactive and Shiga toxin inh inactive.
Cc1ccc(N(C(=O)Nc2ccccc2)C2=NCC(C)S2)cc1 (configuration not stated) was read as SARS PLP yeast inactive, Cycloheximide cs 23, Pf growth 48h inactive, Pf growth 96h inactive, NS1 inh inactive and Shiga toxin inh 91.
Screening CC1CC(C)CN(CCCNC(=O)c2ccc3nc(N4CCOCC4)sc3c2)C1 (configuration not stated) returned SARS PLP yeast inactive, Cycloheximide cs inactive, Pf growth 48h inactive, Pf growth 96h inactive, NS1 inh inactive and Shiga toxin inh inactive.
For O=C(N/N=C/c1oc(O)c2ccccc12)c1ccccc1 the results were SARS PLP yeast inactive, Cycloheximide cs inactive, Pf growth 48h inactive, Pf growth 96h inactive and Shiga toxin inh 62.2.
C=CCn1c(NC(=O)c2ccccc2)nc2ccccc21 was read as SARS PLP yeast inactive, Cycloheximide cs 42.7, Pf growth 48h inconclusive, Pf growth 96h 11.7µM, NS1 inh inactive and Shiga toxin inh 52.8.
COc1ccc(OC)c(C(=O)c2coc3ccc(O)cc23)c1 was read as SARS PLP yeast inactive, Cycloheximide cs 25, Pf growth 48h inactive, Pf growth 96h 10µM, NS1 inh inactive and Shiga toxin inh 103.
Screening COc1ccc(CNC(=O)C2CCN(S(=O)(=O)c3ccccc3)CC2)cc1 returned SARS PLP yeast inactive, Cycloheximide cs inactive, Pf growth 48h inactive, Pf growth 96h inconclusive, NS1 inh inactive and Shiga toxin inh inactive.
CN(Cc1ccon1)Cc1cn(Cc2ccccc2)nc1-c1ccc2c(c1)OCO2 was read as SARS PLP yeast inactive, Cycloheximide cs inactive, Pf growth 48h inconclusive, Pf growth 96h inactive, NS1 inh inactive and Shiga toxin inh inactive.
For CCCn1nnnc1NC(=O)c1ccc2ccccc2c1 the results were SARS PLP yeast inactive, Cycloheximide cs inactive, Pf growth 48h inactive, Pf growth 96h inconclusive, NS1 inh inactive and Shiga toxin inh inactive.

Compound activity as filed in PubChem BioAssay.
